# Laboratory results reported in PubChem BioAssay (NCATS).
# Unmarked numbers belong to inactive results. Records with an inconclusive call do not appear. Where a call stands in place of a potency, no number is given. Active and inactive are the calls of the source. Unless noted, the call rests on the fitted dose curve; in most records, active means well fitted curve in the direction sought with a large enough effect; inconclusive means small, poorly fitted or top-dose-only effect, or another doubt; inactive means no such curve, though single readings can be large; an effect the other way counts as inactive or inconclusive.
# Key:
# [1] = target: Rap guanine nucleotide exchange factor 3 (Homo sapiens) (UniProt O95398); test: Confirmatory qHTS for agonist of cAMP-regulated guanine nucleotide exchange factor 3 (EPAC1) (AID 1645881);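 further: EPAC1 catalysed release of BODIPY-GDP from Rap1B seen as fluorescence loss; nearly all actives have a fitted effect of over 75% in size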
# Rap guanine nucleotide exchange factor 3 (Homo sapiens), sequence (O95398 whole entry, looked up): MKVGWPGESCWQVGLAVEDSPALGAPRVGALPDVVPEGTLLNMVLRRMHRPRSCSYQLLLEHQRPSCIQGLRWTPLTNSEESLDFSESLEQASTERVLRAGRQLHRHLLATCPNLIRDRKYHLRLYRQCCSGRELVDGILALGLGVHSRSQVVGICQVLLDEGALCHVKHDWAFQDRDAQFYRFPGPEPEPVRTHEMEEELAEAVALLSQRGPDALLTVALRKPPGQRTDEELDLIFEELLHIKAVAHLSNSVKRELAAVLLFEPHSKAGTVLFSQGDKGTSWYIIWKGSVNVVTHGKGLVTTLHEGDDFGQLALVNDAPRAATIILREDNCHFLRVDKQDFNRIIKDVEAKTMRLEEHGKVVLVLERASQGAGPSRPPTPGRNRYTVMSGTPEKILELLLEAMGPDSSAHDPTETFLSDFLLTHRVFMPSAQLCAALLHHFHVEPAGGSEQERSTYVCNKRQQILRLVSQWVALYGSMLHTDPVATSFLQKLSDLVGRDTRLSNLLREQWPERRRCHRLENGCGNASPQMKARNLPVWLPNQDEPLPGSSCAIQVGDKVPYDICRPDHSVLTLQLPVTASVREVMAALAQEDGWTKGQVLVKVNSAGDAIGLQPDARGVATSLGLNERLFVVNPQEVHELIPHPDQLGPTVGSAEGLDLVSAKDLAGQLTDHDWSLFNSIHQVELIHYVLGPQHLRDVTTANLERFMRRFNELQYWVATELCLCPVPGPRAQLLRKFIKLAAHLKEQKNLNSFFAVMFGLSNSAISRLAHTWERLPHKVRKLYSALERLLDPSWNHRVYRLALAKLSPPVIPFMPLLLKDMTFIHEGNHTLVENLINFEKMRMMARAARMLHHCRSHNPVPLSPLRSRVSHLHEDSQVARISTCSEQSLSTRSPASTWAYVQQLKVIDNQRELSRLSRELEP
# [2] = target: Rap guanine nucleotide exchange factor 4 (Homo sapiens) (UniProt Q8WZA2); test: Confirmatory qHTS for agonist of cAMP-regulated guanine nucleotide exchange factor 4 (EPAC2) (AID 1645884);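 further: nucleotide exchange releases bodipy-GDP from Rap1 and this lowers its fluorescence; nearly all actives have a fitted effect of over 65% in size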; further: potency means the concentration at half of the fitted maximal effect
# Rap guanine nucleotide exchange factor 4 (Homo sapiens), sequence (Q8WZA2 whole entry, looked up): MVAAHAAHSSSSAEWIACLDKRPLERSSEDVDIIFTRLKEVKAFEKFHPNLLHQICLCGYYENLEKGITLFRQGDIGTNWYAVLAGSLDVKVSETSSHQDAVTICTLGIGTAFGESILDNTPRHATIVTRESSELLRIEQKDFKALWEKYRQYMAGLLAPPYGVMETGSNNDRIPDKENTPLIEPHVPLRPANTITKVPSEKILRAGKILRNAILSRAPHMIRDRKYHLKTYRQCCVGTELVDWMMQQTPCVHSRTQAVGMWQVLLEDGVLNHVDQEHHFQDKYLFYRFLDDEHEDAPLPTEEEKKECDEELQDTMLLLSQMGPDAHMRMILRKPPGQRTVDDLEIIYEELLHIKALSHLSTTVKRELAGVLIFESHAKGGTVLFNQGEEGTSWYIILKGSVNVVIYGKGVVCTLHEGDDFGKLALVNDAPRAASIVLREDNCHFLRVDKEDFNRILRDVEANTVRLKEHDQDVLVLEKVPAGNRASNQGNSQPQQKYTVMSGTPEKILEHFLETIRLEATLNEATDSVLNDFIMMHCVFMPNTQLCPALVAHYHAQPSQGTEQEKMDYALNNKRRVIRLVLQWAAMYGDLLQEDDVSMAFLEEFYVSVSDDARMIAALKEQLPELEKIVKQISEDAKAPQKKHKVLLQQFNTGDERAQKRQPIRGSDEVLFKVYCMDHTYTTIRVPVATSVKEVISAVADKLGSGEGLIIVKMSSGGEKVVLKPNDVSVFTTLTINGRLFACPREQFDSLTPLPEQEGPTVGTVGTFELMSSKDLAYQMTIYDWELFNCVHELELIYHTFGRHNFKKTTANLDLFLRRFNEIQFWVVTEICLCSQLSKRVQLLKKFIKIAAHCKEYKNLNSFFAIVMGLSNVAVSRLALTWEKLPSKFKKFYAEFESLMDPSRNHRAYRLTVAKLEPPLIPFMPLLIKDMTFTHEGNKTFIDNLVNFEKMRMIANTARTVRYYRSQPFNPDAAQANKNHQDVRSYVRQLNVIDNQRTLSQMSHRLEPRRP
# [3] = target: Rap guanine nucleotide exchange factor 4 (Homo sapiens) (UniProt Q8WZA2); test: Confirmatory qHTS for antagonist of cAMP-regulated guanine nucleotide exchange factor 4 (EPAC2) (AID 1645885); further: nearly all actives have a fitted effect of over 25% in size; further: potency means the concentration at half of the fitted maximal effect
# [4] = target: Rap guanine nucleotide exchange factor 3 (Homo sapiens) (UniProt O95398); test: Counterscreen qHTS for agonist of cAMP-regulated guanine nucleotide exchange factor 3 (EPAC1) (AID 1645889); further: nearly all actives have a fitted effect of over 40% in size; further: potency means the concentration at half of the fitted maximal effect
# Summary of the method: (§1)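 Rap1B-BODIPY-GDP 250 nM + GDP 50 uM; cpds 7-pt, final 9.74 nM–152 uM (activator mode) or from 7.32 nM upwards (inhibitor mode); RT; FI 480/540 nm at 5 and 30 min, then ± cAMP, reread.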
# [5] = NFAT Signaling Pathway (AID 444; active means well fitted curve in either direction with a large enough effect, not every such curve was filed as active;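 further: carbachol stimulus at about its EC50 of 1 µM final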); conditions: Jurkat NFAT-bla M1, carbachol, beta-lactamase ratio, 5 h; at 7.69 µM (top of the series) unless noted
# Summary of the method: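 Read-out: CCF4 FRET ratio (460 nm/530 nm) after 1 h RT dye loading, used for %activity and AC50 from titration series. Cells: Jurkat NFAT-β-lactamase/M1 line, treated with compound plus 1 uM carbachol for 5 h, 37 °C.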
# [6] = target: Glucocorticoid receptor (Homo sapiens) (UniProt P04150); test: GR-GFP Redistribution (AID 450;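 active means compounds whose dose series gives a full or clear partial fitted curve of increased nuclear translocation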; further: potency means the concentration at half of the fitted maximal effect); conditions: U2OS GR-GFP nuclear translocation, laser cytometry, 2 h
# Glucocorticoid receptor (Homo sapiens), sequence (P04150 whole entry, looked up): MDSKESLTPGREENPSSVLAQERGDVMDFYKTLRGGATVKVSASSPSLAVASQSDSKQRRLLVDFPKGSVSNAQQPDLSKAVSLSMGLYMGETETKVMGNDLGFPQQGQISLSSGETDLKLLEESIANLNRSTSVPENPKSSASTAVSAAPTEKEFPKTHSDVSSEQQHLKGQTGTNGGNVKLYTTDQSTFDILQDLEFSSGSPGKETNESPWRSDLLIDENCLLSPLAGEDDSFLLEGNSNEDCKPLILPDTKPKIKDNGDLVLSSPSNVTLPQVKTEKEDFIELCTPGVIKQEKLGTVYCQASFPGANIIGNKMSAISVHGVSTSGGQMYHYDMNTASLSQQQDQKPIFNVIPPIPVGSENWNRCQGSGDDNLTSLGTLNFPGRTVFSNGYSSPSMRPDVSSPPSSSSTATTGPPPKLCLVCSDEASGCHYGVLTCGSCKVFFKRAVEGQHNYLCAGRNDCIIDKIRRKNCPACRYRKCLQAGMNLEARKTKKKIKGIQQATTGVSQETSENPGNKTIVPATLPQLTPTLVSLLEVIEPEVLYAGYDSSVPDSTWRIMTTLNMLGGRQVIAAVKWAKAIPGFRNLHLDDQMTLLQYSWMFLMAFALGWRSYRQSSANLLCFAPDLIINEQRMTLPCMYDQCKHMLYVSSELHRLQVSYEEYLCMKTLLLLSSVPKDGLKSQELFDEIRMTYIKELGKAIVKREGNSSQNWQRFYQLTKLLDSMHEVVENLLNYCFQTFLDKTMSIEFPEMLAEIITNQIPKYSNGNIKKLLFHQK
# [7] = target: Cytochrome P450 2C19 (Homo sapiens) (UniProt P33261); test: qHTS Assay for Inhibitors and Substrates of Cytochrome P450 2C19 (AID 899); further: potency means the concentration at half of the fitted maximal effect; nearly all actives have a fitted effect of over 60% in size
# Cytochrome P450 2C19 (Homo sapiens), sequence (P33261 whole entry, looked up): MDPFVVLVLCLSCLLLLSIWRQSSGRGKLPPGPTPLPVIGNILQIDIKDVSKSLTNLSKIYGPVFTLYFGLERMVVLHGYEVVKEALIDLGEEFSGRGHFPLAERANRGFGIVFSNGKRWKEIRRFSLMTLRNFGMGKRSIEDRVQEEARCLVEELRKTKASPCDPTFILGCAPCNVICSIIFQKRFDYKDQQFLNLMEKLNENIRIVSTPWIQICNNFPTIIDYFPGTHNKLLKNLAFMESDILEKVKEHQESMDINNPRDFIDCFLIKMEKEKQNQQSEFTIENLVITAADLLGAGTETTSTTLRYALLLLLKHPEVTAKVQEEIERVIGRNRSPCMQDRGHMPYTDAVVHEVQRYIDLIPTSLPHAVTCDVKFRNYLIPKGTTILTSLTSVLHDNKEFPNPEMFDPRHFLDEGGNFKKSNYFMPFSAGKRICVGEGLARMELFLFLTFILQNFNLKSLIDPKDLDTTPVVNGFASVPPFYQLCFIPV
# Summary of the method: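 Luminescence readout of luciferin formed from 10uM Luciferin-H EGE (KM level) by 5 nM CYP2C19 in 50mM KPO4. 60 min NADPH-driven reaction at 37C after 10 min compound preincubation; data scaled to 57uM ketoconazole inhibition.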
# [8] = target: Cytochrome P450 3A4 (Homo sapiens) (UniProt P08684); test: qHTS Assay for Inhibitors and Substrates of Cytochrome P450 3A4 (AID 884); further: potency means the concentration at half of the fitted maximal effect; nearly all actives have a fitted effect of over 50% in size
# Cytochrome P450 3A4 (Homo sapiens), sequence (P08684 whole entry, looked up): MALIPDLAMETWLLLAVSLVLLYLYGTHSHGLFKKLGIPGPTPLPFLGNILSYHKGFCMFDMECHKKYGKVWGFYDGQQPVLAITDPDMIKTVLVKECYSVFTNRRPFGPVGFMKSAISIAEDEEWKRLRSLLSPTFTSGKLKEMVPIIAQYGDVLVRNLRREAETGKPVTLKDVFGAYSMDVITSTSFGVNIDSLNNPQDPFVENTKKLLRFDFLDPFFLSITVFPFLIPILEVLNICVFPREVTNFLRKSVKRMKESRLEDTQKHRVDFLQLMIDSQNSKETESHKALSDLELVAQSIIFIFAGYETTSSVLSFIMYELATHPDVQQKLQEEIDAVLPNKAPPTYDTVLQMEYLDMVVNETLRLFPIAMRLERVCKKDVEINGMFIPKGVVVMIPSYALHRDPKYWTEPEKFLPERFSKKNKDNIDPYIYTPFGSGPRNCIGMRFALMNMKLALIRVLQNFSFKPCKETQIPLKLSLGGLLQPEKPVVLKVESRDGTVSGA
# Summary of the method: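 20 nM human CYP3A4 with 25 uM Luciferin-PPXE (at KM) in 200 mM KPO4, preincubated 10 min with compound; NADPH regeneration started a 60 min RT reaction. Luciferin detected by luminescence, normalized to 57 uM ketoconazole as full inhibition.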
# [9] = target: Rap guanine nucleotide exchange factor 3 (Homo sapiens) (UniProt O95398); test: Counterscreen qHTS for antagonist of cAMP-regulated guanine nucleotide exchange factor 3 (EPAC1) (AID 1645888);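 further: fluorescence loss as bound BODIPY-GDP is released from Rap1B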
# Summary of the method: as §1
compound,measurement,setting,value
CC(C)CCNC(=O)c1onc(CSc2ccccn2)c1C(=O)NCCC(C)C,Potency,[1],inactive
same,Potency,[2],inactive
same,Potency,[3],inactive
same,Potency,[4],inactive
COCc1nc2ccccc2n1Cc1ccc(C(C)(C)C)cc1,Potency,[1],inactive
same,Potency,[2],inactive
same,Potency,[3],inactive
same,Potency,[4],inactive
COC(=O)CC1(c2ccc(OC)cc2)C(=O)c2ccccc2C1=O,Potency,[1],inactive
same,Potency,[2],inactive
same,Potency,[3],inactive
same,Potency,[4],inactive
Cc1cc(C)cc(N(CC(=O)Nc2ccc(C(F)(F)F)cc2)S(=O)(=O)c2c(C)[nH]c(=O)[nH]c2=O)c1,Potency,[1],inactive
same,Potency,[2],inactive
same,Potency,[3],inactive
same,Potency,[4],inactive
CCCCCC(=O)N1c2ccccc2C(C)(c2ccccc2)CC1(C)C (configuration not stated),Potency,[1],inactive
same,Potency,[2],inactive
same,Potency,[3],inactive
same,Potency,[4],inactive
C=CC(C)N1C(=O)S/C(=C\c2ccc(N3CCOCC3)cc2C)C1=O (configuration not stated),Potency,[1],inactive
same,Potency,[2],inactive
same,Potency,[3],84.9 µM (active)
same,Potency,[4],inactive
CN(C)c1ncc2ncc(=O)n(Cc3cccs3)c2n1,"activity change, negative = inhibition",[5],-18.4%
same,Potency,[6],> 9.22 µM
Nc1nc(N)c(-c2cccc(C(F)(F)F)c2)c(Cc2cccc(C(F)(F)F)c2)n1,Potency,[6],> 46 µM
same,Potency,[7],2.51 µM (active)
COC(=O)[C@@]1(C)CCC[C@@]2(C)c3ccc(O)c(C(C)C)c3CCC21 (some centres not stated),Potency,[8],31.6 µM (active)
O=c1c(O)c(-c2ccccc2)oc2ccc3occc3c12,Potency,[8],3.16 µM (active)
CN1CCc2nc3sc(C(=O)C45CC6CC(CC(C6)C4)C5)c(N)c3cc2C1,Potency,[1],inactive
same,Potency,[2],100 µM (active)
same,Potency,[9],inactive
O=c1cc(CN2CCN(S(=O)(=O)c3cccc(Cl)c3)CC2)c2ccc(O)cc2o1,Potency,[1],inactive
same,Potency,[2],inactive
same,Potency,[9],inactive
O=C(CN1C(=O)/C(=C2/SC(=S)N(CCS(=O)(=O)O)C2=O)c2ccccc21)Nc1cccc(Br)c1,Potency,[1],inactive
same,Potency,[2],inactive
same,Potency,[9],inactive
Oc1ccc(NCc2ccccc2OCc2ccccc2Cl)cc1,Potency,[1],inactive
same,Potency,[2],inactive
same,Potency,[9],inactive
O=C(NC1CC1)C1CCN(S(=O)(=O)c2cc([N+](=O)[O-])ccc2Cl)CC1,Potency,[1],inactive
same,Potency,[2],inactive
same,Potency,[9],inactive
O=C(Nc1nc(-c2ccc(F)cc2)cs1)C1CCN(C(=O)c2ccc(F)cc2)CC1,Potency,[1],inactive
same,Potency,[2],inactive
same,Potency,[9],inactive
CCc1ccc(S(=O)(=O)Nc2cc(SCC(=O)O)c(O)c3ccccc23)cc1,Potency,[1],inactive
same,Potency,[2],inactive
same,Potency,[9],inactive
same,Potency,[4],14.1 µM (active)
C/C=C\C=C/C(=O)Nc1cccc(C2=NOC3(C2)C[C@H](C(N)=O)N(C(=O)c2ccc(OC)cc2)C3)c1 (some centres not stated),Potency,[1],inactive
same,Potency,[2],inactive
same,Potency,[9],inactive
COc1ccc(CCN2C(=O)CSC2=Nc2ccc(C(C)C)cc2)cc1OC,Potency,[1],inactive
same,Potency,[2],inactive
same,Potency,[9],inactive
COc1cc(/C=C/C(=O)c2ccc3c(c2)OCCO3)cc(Br)c1OCC(=O)N(C)C,Potency,[1],inactive
same,Potency,[2],inactive
same,Potency,[9],inactive
O=C(Nc1ccccc1Cc1ccccc1)c1ccccc1NS(=O)(=O)c1ccc(Cl)s1,Potency,[1],inactive
same,activation,[2],"8.53% [at 17.1 µM, percent relative to cAMP agonist control]"
same,"activity change, negative = inhibition",[9],-15.4% [at 30.8 µM]
same,activation,[4],8.31% [at 30.8 µM]
CCCCn1nnnc1C(c1cc2ccccc2o1)N1CCN(c2ncccc2C#N)CC1 (configuration not stated),Potency,[1],inactive
same,activation,[2],"8.35% [at 17.1 µM, percent relative to cAMP agonist control]"
same,"activity change, negative = inhibition",[9],-7.87% [at 30.8 µM]
CC(C)=CCc1c(O)ccc2c1OC(c1ccc(O)c(O)c1)CC2=O (configuration not stated),Potency,[1],inactive
same,Potency,[2],inactive
same,Potency,[9],inactive
N#C/C(=C(/O)c1ccccc1F)c1nc2cc(C(F)(F)F)ccc2s1,Potency,[1],inactive
same,activation,[2],"1.01% [at 17.1 µM, percent relative to cAMP agonist control]"
same,"activity change, negative = inhibition",[9],14.7% [at 30.8 µM]
CCOc1ccccc1NC(=O)C1COc2ccccc2O1 (configuration not stated),Potency,[1],inactive
same,Potency,[2],inactive
same,Potency,[9],inactive
O=C(O)c1ccc(COc2ccc3ccccc3c2/C=C2/NC(=O)N(Cc3ccc(F)cc3)C2=O)cc1,Potency,[1],inactive
same,Potency,[2],inactive
same,Potency,[9],inactive
same,Potency,[4],inactive
CC(=O)C1=CCC(c2ccccc2Cl)N(S(=O)(=O)c2ccc(C)cc2)C1 (configuration not stated),Potency,[1],inactive
same,Potency,[2],inactive
same,Potency,[9],inactive
CCOC(=O)c1ccc(NC(=O)c2c(N)n(Cc3ccccc3)c(=O)[nH]c2=O)cc1,Potency,[1],inactive
same,Potency,[2],inactive
same,Potency,[9],inactive
CC(C)n1nccc1N(Cc1ccc(Cl)cc1)S(=O)(=O)c1ccccc1,Potency,[1],inactive
same,Potency,[2],inactive
same,Potency,[9],inactive
Fc1ccc2cnc(-c3ccccc3)c(-c3ccc(C(F)(F)F)cc3)c2c1,Potency,[1],inactive
same,Potency,[2],inactive
same,Potency,[9],inactive
same,Potency,[4],inactive
Cc1ccc(C)c(NC(=O)CN(C)C(=O)c2ccccc2Cc2ccccc2)c1,Potency,[1],inactive
same,Potency,[2],inactive
same,Potency,[9],inactive
